Each structure is given as a SMILES string. Results filed as inconclusive are left out. A call without a number means that no potency is given here. Calls of active or inactive are those of the source. The call rests on the fitted dose curve; in most records, active means well fitted inhibition curve with a large enough effect in the repeat runs; inconclusive means weak or mixed curves; inactive means flat fitted curve, though single readings scatter.
Potency means the concentration at half of the fitted maximal effect.

The assay in a line: qHTS assay to identify small molecule HDAC inhibitors (AID 1259364). Further: nearly all actives have a fitted effect of over 45% in size. On activity change, negative = inhibition: top concentration of the series differs between compounds. The settings on record: HCT-116 HDAC-Glo I/II luminescence, 2 h; series mostly up to 92.4 µM. From the text: U.S. Tox21 Program National Center for Advancing Translational Sciences [NCATS] NIH Chemical Genomics Center [NCGC] U.S. Environmental Protection Agency [EPA] National Institutes of Environmental Health Sciences [NIEHS] National Toxicology Program [NTP] U.S. Food and Drug Administration [FDA] Tox21 Assay Overview: Histone deacetylases (HDACs) are a group of epigenetic enzymes that regulate gene expression by histone deacetylation. HDACs are capable of introducing epigenetic modifications and such aberrations contribute to the onset and progression of several human diseases, thus making HDACs a popular therapeutic target. For identifying endogenous class I/II HDAC inhibitors a homogenous, luminogenic HDAC I/II cell based assay was used to measure the relative activity of class I and II HDACs from cells. Wild type HCT-116 cells were used to screen Tox21 libraries for identifying class I/II HDAC inhibitors.
Tox21 Assay Protocol Summary: HCT-116 cells were dispensed at 1,500 per well in 5uL of culture medium into white solid bottom 1536-well plates (Greiner Bio-One, Monroe, NC) using a Multidrop Combi (Thermo Scientific, Waltham, MA) dispenser. The assay plates were incubated at 37 C and 5% CO2 for an overnight, and then 23nL of compounds dissolved in DMSO and positive control were transferred using a Pintool station (Wako, San Diego, CA). The assay plates were incubated at 37C and 5% CO2 for 2hr. After compound treatment, 4uL of HDAC-Glo reagent (Promega Corporation, Madison, WI) was added to each well of the assay plates using Flying Reagent Dispenser (FRD, Aurora Discovery, San Diego, CA) and incubated the assay plates at room temperature for 30min. The luminescence signal was quantified using a ViewLux plate reader (Perkin Elmer, Shelton, CT).
For the compound `Cn1c(=O)c2[nH]c(Br)nc2n(C)c1=O`, the Potency result was “inactive”.
On to `Cc1ccc(C(=O)O)cc1[N+](=O)[O-]`, for which the Potency entry is “inactive”.
As to `CC(C)c1ccc(C=O)cc1`, the Potency entry is “inactive”.
In the case of `CC(=O)CCc1ccc(OC(C)=O)cc1`, the Potency result was “inactive”.
Same read-out and setting: in the case of `Cc1ccnc(N)c1` it was “inactive”.
Same read-out and setting: the same measure for `CCCCCC/C=C/C(=O)OC`: “inactive”; for `O=C(CN1CCNCC1)NC1CCCCC1`: “inactive”; for `CO/N=C(/C(=O)N[C@@H]1C(=O)N2C(C(=O)[O-])=C(C[n+]3ccn4ncccc43)CS[C@H]12)c1nsc(N)n1`: “inactive”.
The same measure, in the same setting: the same measure for `COC(=O)c1cc(Cl)cc(Cl)c1`: “inactive”.
On to `CCCCCC(C)O` (stereo not given), for which the Potency entry is “inactive”.
For the compound `O=C(O)c1cc2ccccc2nc1C(=O)O`, the Potency result was “inactive”.
Take `Cc1ccc2c(c1)C(=O)c1ccccc1C2=O`: the Potency is 1.21 µM (active).
On the same count and under the same terms, the same measure for `CC(=O)O[C@H]1C[C@@H]2CC[C@@]1(C)C2(C)C`: “inactive”; for `c1ccc2c(CC3=NCCN3)cccc2c1`: “inactive”.
Still for that read-out and setting: the same measure for `CC(=O)Nc1ccc(OC(=O)c2ccccc2OC(C)=O)cc1`: 23.7 µM (active); for `C=CC/C=C/C`: “inactive”.
On the same count and under the same terms, the same measure for `NCCOCCN`: “inactive”; for `CCOCCOCC`: “inactive”.
Turning to `Cc1c(C(=O)c2c[nH]n(C)c2=O)ccc(S(C)(=O)=O)c1C1=NOCC1`, the Potency result is “inactive”.
Regarding `COC(=O)CCCCC(=O)O`, the Potency result is “inactive”.
On the same count and under the same terms, the same measure for `CC1(C)Oc2ccc(C#N)cc2[C@@H](N2CCCC2=O)[C@@H]1O`: “inactive”; for `CC/C(C)=N\O[Si](C)(O/N=C(\C)CC)O/N=C(\C)CC`: “inactive”; for `CC(=O)C(C)O` (stereo not given): “inactive”.
As to `CCCC(=O)OC/C=C(\C)CCC=C(C)C`, the Potency entry is “inactive”.
On the same count and under the same terms, in the case of `[O-][n+]1cccc(/C(Cl)=N/OC[C@@H](O)CN2CCCCC2)c1` it was “inactive”; in that of `CC1(C)O[C@H]2CC(=O)OC[C@]23[C@H]2CC[C@@]4(C)[C@H](c5ccoc5)OC(=O)[C@H]5O[C@]54[C@]2(C)C(=O)C[C@@H]13`, “inactive”; in that of `CCC(C)OC(C)CC` (stereo not given), “inactive”.
As for `OC[C@H]1O[C@@H](O[C@@H]2[C@@H](CO)O[C@](O)(CO)[C@H]2O)[C@H](O)[C@@H](O)[C@H]1O`, the Potency result was “inactive”.
The same measure, in the same setting: the same measure for `CN(C)CCN(C)CCO`: “inactive”.
The same measure, in the same setting: in the case of `CC(C)[C@H]1CC[C@H](C)C[C@@H]1O` it was “inactive”.
`O=C(O)CCCCCC(=O)O`: the Potency result is “inactive”.
On to `CCC(C)C(C)=O` (stereo not given), for which the Potency result was “inactive”.
Still for that read-out and setting: the same measure for `C/C(CC(C)C)=N\O`: “inactive”.
`O=S(=O)(O)c1ccc2c(N=Nc3ccc(S(=O)(=O)O)c4ccccc34)c(O)c(S(=O)(=O)O)cc2c1`: the activity change, negative = inhibition is 1.26% [at 8.39 µM] (inactive).
Take `CC1c2ccccc2CN1NC(=O)c1ccc(Cl)c(S(N)(=O)=O)c1` (stereo not given): the Potency result is “inactive”.
On the same count and under the same terms, the same measure for `CC(C)CCOC(=O)c1ccccc1`: “inactive”; for `CCCCCCCCCCCCCBr`: “inactive”; for `O=C(Cn1ccnc1[N+](=O)[O-])NCc1ccccc1`: “inactive”.
Still for that read-out and setting: in the case of `C=CCSSCCC` it was “inactive”; in that of `C=Cc1ccc(C(C)(C)C)cc1`, “inactive”.
